Where “and” joins values, the source holds several entries; their conditions need not be identical. Identical values can stand only once. Inconclusive results are not listed. Calls of active or inactive are those of the source. How the source made its calls, unless noted: active means hit-call score of the fitted dose curve at least 0.9, where 1 is the maximum; inactive means score below 0.9.
Experiments:
[1] = read-out: E-selectin (Homo sapiens) (UniProt P16581); assay: BSK_SAg_Eselectin: BioMAP Diversity Plus: SAg Assay for Eselectin Biomarker Activity (AID 2283091); conditions: primary human HUVEC with PBMC; actives raise or lower the signal
Method in brief: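 Endpoint values derive from bidirectional fitting relative to DMSO, using ELISA-measured E-selectin in a human vascular co-culture (umbilical vein endothelium plus PBMC) sampled 24 h after dosing.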

[2] = read-out: Monokine induced gamma interferon (MIG), CXCL9 (gene 4283); assay: BSK_SAg_MIG: BioMAP Diversity Plus: SAg Assay for Monokine induced gamma interferon (MIG) Biomarker Activity (AID 2283092); conditions: primary human HUVEC with PBMC; actives raise or lower the signal
Method in brief: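 Endothelial cells and PBMC were co-cultured, exposed to test chemicals, and sampled 24 h later. MIG was measured by ELISA, and responses were fitted in both directions relative to DMSO.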

[3] = BSK_SAg_PBMCCytotoxicity: PBMC Cytotoxicity Assessment in the BioMAP Diversity Plus: SAg Assay (AID 2283093); conditions: primary human HUVEC with PBMC;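 further: PBMC viability measured as Alamar Blue reduction fluorescence at 546/580 nm; fitted both ways against DMSO so a hit may be loss or gain of signal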;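 on AC50: PBMC superantigen activated with SEB plus TSST-1 one hour after compound addition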
Method in brief: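 Compound added to 75,000 PBMC/well for 1 h; SEB and TSST-1 then added at 20 ng/mL final each; 90 h incubation; Alamar Blue 6 h; read 546/580 nm ex/em. Activity fitted bidirectionally relative to DMSO baseline.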

[4] = read-out: Interleukin-8 (IL8), CXCL8 (gene 3576); assay: BSK_SAg_IL8: BioMAP Diversity Plus: SAg Assay for Interleukin-8 (IL8) Biomarker Activity (AID 2283094); conditions: primary human HUVEC with PBMC; actives raise or lower the signal
Method in brief: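 Human umbilical vein endothelial cells co-cultured with PBMC, stimulated with superantigen; IL-8 measured by ELISA 24 h after chemical dosing. Bidirectional fitting versus DMSO; SRB staining in parallel cultures tracks cytotoxicity.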

[5] = BSK_SAg_Proliferation: Cell Proliferation Assessment in the BioMAP Diversity Plus: SAg Assay (AID 2283095); conditions: primary human HUVEC with PBMC
Method in brief: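 Human umbilical vein endothelial cells co-cultured with PBMC; sulforhodamine B total-protein staining (0.1% SRB after 10% TCA fixation, absorbance 560 nm) at 96 h in sub-confluent culture. Fitted bidirectionally against DMSO.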

[6] = BSK_SAg_SRB: Viability Assessment in the BioMAP Diversity Plus: SAg Assay (AID 2283096); conditions: primary human HUVEC with PBMC;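 further: cells read one day after compound addition; hits may be either gain or loss of signal compared with DMSO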
Method in brief: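 Total protein by sulforhodamine B staining, 24 h after dosing, in HUVEC–PBMC co-culture; DMSO-referenced bidirectional fitting.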

[7] = molecular target: human Beta-secretase (BACE), BACE1 (gene 23621) (UniProt P56817); assay: NVS_ENZ_hBACE: NovaScreen (NVS) Enzymatic Assay for human Beta-secretase (BACE) (AID 2283140; active means hit-call score of the fitted dose curve at least 0.9, where 1 is the maximum;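 further: hits are inhibitors that reduce fluorescent substrate signal versus DMSO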)
Method in brief: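 Cell-free assay of recombinant Sf9-expressed human BACE with fluorescent substrate, read by fluorescence intensity after 1 h. Primary screen in duplicate at 25 uM; actives then run in concentration series; loss of signal relative to DMSO.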

[8] = molecular target: human CYP1A1, CYP1A1 (gene 1543) (UniProt P04798); assay: NVS_ADME_hCYP1A1: NovaScreen (NVS) CYP450-related Enzyme Activity (ADME) Assay for human CYP1A1 (AID 2283100; active means hit-call score of the fitted dose curve at least 0.9, where 1 is the maximum)
Method in brief: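 Inhibition of recombinant CYP1A1 turnover was assessed fluorometrically in a biochemical format 1 h after compound exposure. Testing began at 10 uM in duplicate and progressed to concentration series reaching 20 uM, with on-plate positive and negative controls.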

[9] = molecular target: human CYP2B6, CYP2B6 (gene 1555) (UniProt P20813); assay: NVS_ADME_hCYP2B6: NovaScreen (NVS) CYP450-related Enzyme Activity (ADME) Assay for human CYP2B6 (AID 2283101; active means hit-call score of the fitted dose curve at least 0.9, where 1 is the maximum)
Method in brief: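 Cell-free recombinant enzyme assay with a fluorogenic substrate; fluorescence intensity read 1 hour after dosing. Loss of signal relative to acetonitrile negative control indicates inhibition. Primary screen run in duplicate at 10 uM, actives then tested in concentration series.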

[10] = molecular target: human CYP1A2, CYP1A2 (gene 1544) (UniProt P05177); assay: NVS_ADME_hCYP1A2: NovaScreen (NVS) CYP450-related Enzyme Activity (ADME) Assay for human CYP1A2 (AID 2283102; active means hit-call score of the fitted dose curve at least 0.9, where 1 is the maximum;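 further: potency for inhibition since loss of fluorescence marks reduced CYP1A2 activity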)
Method in brief: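 Inhibition scored as decrease in fluorescent product versus acetonitrile negative control. Enzyme: insect-cell recombinant human CYP1A2, substrate-specific, cell-free. Reading at 0.5 h; 10 uM duplicate initial screen with positive and negative controls on every plate.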

[11] = molecular target: human CYP2D6, CYP2D6 (gene 1565) (UniProt P10635); assay: NVS_ADME_hCYP2D6: NovaScreen (NVS) CYP450-related Enzyme Activity (ADME) Assay for human CYP2D6 (AID 2283107; active means hit-call score of the fitted dose curve at least 0.9, where 1 is the maximum)
Method in brief: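 Biochemical fluorescence assay, insect-cell-derived enzyme. Read at 1 h; inhibition taken from loss of signal against acetonitrile. Screened at 10 uM in duplicate, with concentration series for actives.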

[12] = molecular target: human CYP2C9, CYP2C9 (gene 1559) (UniProt P11712); assay: NVS_ADME_hCYP2C9: NovaScreen (NVS) CYP450-related Enzyme Activity (ADME) Assay for human CYP2C9 (AID 2283108; active means hit-call score of the fitted dose curve at least 0.9, where 1 is the maximum)
Method in brief: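 Fluorescence readout of CYP2C9 activity (SF9-expressed human enzyme) at 0.75 h. The primary screen used 10 uM in duplicate, with concentration-response follow-up for actives; acetonitrile was the negative control.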

[13] = molecular target: Cytochrome P450 3A4 (Homo sapiens) (UniProt P08684); assay: NVS_ADME_hCYP3A4: NovaScreen (NVS) CYP450-related Enzyme Activity (ADME) Assay for human CYP3A4 (AID 2283110; active means hit-call score of the fitted dose curve at least 0.9, where 1 is the maximum)
Method in brief: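 Compounds were first screened in duplicate at 10 uM against recombinant CYP3A4 produced in insect cells, then actives were run in concentration series. Enzyme activity was measured by fluorescence after 0.33 hour, with acetonitrile as baseline.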

[14] = molecular target: Cytochrome P450 2C19 (Homo sapiens) (UniProt P33261); assay: NVS_ADME_hCYP2C19: NovaScreen (NVS) CYP450-related Enzyme Activity (ADME) Assay for human CYP2C19 (AID 2283113; active means hit-call score of the fitted dose curve at least 0.9, where 1 is the maximum;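 on AC50: potency for inhibition seen as loss of fluorescent signal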)
Method in brief: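 Biochemical CYP2C19 inhibition screen: insect-cell recombinant protein plus fluorescent substrate, 1 h, fluorescence intensity. Acetonitrile defined baseline activity. Single 10 uM concentration in duplicate, with concentration-response follow-up for actives.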

[15] = molecular target: human Caspase 5 (CASP5), CASP5 (gene 838) (UniProt P51878); assay: NVS_ENZ_hCASP5: NovaScreen (NVS) Enzymatic Assay for human Caspase 5 (CASP5) (AID 2283137; active means hit-call score of the fitted dose curve at least 0.9, where 1 is the maximum)
Method in brief: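 Recombinant human caspase 5 expressed in E. coli, fluorogenic substrate, fluorescence read 2 h after dosing. Single-point 25 uM duplicate screen, then concentration-response to maximum 50 uM for actives; DMSO baseline.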

Caspase-3 (Homo sapiens) = Caspase-3 (Homo sapiens) (UniProt P42574); assay: NVS_ENZ_hCASP3: NovaScreen (NVS) Enzymatic Assay for human Caspase 3 (CASP3) (AID 2283139; active means hit-call score of the fitted dose curve at least 0.9, where 1 is the maximum)
Method in brief: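 Recombinant human caspase-3 from E. coli with a fluorogenic substrate, read by fluorescence 1 h after dosing. Primary screen in duplicate at 25 uM. Actives (for example ≥30% inhibition) rerun as concentration-response up to 50 uM.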

[16] = molecular target: human Acid Phosphatase 1 (ACP1), ACP1 (gene 52) (UniProt P24666); assay: NVS_ENZ_hACP1: NovaScreen (NVS) Enzymatic Assay for human Acid Phosphatase 1 (ACP1) (AID 2283136; active means hit-call score of the fitted dose curve at least 0.9, where 1 is the maximum)
Method in brief: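 Recombinant enzyme expressed in Sf9 cells, tested cell-free; activity read by fluorescence with electrophoretic mobility shift separation of substrate and product, 1.5 h after dosing. Primary screen in duplicate at 25 uM, actives then run in concentration series; loss of signal versus DMSO.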

[17] = molecular target: human CYP19A1, CYP19A1 (gene 1588) (UniProt P11511); assay: NVS_ADME_hCYP19A1: NovaScreen (NVS) CYP450-related Enzyme Activity (ADME) Assay for human CYP19A1 (AID 2283098; active means hit-call score of the fitted dose curve at least 0.9, where 1 is the maximum)
Method in brief: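 Biochem, cell-free; recombinant enzyme + specific substrate; fluorescence intensity at 0.5 h post-dose; 10 uM duplicate primary, conc. series for actives; acetonitrile = negative control/baseline; positive and negative controls on every plate.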

[18] = molecular target: human AKT serine/threonine Kinase 1 (AKT1), AKT1 (gene 207) (UniProt P31749); assay: NVS_ENZ_hAKT1: NovaScreen (NVS) Enzymatic Assay for human AKT serine/threonine Kinase 1 (AKT1) (AID 2283138; active means hit-call score of the fitted dose curve at least 0.9, where 1 is the maximum)
Method in brief: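 Recombinant human AKT1 with a specific substrate, product separated by electrophoretic mobility shift, read after 1 h. Compounds at 25 uM in duplicate, then concentration-response up to 50 uM for hits; inhibition relative to DMSO.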

Measured: AC50

human Beta-secretase (BACE), BACE1 (gene 23621), sequence (P56817 whole entry, looked up): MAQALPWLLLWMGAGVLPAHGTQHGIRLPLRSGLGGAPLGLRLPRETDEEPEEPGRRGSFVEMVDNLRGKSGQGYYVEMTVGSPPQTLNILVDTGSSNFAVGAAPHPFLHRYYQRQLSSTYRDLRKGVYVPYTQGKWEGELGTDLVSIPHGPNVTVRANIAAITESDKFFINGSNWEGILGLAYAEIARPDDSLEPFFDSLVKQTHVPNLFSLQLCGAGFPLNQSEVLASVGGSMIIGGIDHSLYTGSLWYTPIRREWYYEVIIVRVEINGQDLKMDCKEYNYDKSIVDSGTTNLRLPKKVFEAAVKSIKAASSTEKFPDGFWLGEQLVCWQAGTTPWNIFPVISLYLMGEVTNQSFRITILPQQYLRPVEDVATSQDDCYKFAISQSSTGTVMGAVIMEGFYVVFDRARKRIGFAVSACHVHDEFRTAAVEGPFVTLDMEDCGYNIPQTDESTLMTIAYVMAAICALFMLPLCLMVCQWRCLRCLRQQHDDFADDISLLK
E-selectin (Homo sapiens), sequence (P16581 whole entry, looked up): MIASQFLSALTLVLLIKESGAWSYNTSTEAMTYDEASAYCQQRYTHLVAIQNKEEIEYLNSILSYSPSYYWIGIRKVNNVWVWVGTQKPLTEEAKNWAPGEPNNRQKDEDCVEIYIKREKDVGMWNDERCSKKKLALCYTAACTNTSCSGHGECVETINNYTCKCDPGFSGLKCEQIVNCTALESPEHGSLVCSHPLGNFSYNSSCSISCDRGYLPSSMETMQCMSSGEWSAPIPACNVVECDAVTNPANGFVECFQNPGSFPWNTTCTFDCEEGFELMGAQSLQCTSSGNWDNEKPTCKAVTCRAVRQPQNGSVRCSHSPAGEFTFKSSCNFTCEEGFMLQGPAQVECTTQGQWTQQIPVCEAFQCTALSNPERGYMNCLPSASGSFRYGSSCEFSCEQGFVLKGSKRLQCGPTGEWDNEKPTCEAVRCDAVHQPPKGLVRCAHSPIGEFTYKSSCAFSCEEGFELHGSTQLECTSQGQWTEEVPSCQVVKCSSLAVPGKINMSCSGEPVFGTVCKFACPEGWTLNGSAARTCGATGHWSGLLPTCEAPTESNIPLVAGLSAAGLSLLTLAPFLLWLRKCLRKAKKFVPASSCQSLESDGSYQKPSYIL
human Caspase 5 (CASP5), CASP5 (gene 838), sequence (P51878 whole entry, looked up): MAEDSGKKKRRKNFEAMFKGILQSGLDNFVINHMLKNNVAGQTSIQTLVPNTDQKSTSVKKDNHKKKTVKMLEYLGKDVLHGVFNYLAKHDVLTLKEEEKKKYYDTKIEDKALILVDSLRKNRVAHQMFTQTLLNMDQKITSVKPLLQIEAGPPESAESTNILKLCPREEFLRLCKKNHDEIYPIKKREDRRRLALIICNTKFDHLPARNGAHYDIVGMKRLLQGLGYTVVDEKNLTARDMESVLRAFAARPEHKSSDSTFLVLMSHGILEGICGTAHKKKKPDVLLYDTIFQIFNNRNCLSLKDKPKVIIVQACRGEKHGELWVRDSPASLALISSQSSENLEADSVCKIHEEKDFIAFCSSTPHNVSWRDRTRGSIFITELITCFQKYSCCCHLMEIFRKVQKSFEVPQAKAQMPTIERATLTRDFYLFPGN
human AKT serine/threonine Kinase 1 (AKT1), AKT1 (gene 207), sequence (P31749 whole entry, looked up): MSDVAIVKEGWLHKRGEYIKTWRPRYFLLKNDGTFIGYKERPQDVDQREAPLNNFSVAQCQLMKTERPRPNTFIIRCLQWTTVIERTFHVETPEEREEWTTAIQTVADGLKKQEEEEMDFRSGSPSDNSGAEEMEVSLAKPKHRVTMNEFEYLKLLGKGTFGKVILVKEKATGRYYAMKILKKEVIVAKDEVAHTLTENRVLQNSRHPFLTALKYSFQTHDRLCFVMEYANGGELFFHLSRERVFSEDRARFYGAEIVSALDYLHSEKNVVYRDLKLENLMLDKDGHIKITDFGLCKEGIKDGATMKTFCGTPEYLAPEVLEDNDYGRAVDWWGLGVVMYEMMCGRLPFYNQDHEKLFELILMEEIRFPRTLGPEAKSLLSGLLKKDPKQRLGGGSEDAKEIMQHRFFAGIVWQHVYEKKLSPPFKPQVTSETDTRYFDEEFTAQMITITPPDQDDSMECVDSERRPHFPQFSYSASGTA
human CYP1A1, CYP1A1 (gene 1543), sequence (P04798 whole entry, looked up): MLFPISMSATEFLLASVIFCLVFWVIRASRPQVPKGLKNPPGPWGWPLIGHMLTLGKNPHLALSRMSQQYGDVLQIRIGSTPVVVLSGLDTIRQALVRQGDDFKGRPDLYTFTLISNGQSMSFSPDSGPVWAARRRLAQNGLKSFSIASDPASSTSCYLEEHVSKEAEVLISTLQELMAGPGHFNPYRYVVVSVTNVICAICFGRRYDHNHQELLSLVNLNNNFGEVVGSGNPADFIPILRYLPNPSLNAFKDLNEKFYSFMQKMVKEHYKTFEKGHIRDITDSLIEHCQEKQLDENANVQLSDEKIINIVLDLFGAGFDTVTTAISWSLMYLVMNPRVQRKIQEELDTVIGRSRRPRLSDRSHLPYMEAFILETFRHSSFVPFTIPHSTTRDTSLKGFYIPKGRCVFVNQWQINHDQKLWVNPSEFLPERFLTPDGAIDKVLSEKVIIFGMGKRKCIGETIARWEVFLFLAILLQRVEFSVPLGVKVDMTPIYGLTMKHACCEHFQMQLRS
human Acid Phosphatase 1 (ACP1), ACP1 (gene 52), sequence (P24666 whole entry, looked up): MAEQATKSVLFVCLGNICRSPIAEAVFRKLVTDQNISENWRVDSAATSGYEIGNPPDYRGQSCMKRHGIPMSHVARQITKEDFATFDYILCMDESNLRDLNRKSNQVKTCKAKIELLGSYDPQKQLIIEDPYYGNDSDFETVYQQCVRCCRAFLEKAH
Cytochrome P450 3A4 (Homo sapiens), sequence (P08684 whole entry, looked up): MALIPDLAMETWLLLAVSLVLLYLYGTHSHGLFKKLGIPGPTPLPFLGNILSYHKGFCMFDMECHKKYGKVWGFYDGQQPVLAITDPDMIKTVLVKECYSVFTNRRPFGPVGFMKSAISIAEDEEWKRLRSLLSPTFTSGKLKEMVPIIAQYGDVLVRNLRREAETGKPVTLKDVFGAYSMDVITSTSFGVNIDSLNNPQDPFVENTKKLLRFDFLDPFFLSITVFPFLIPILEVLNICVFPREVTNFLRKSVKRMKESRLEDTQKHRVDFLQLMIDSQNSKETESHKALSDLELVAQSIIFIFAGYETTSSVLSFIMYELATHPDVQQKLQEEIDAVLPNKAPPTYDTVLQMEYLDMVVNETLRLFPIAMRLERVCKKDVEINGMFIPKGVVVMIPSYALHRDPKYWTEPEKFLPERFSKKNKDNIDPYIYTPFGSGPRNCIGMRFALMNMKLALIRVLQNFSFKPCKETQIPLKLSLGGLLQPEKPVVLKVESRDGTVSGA
human CYP2C9, CYP2C9 (gene 1559), sequence (P11712 whole entry, looked up): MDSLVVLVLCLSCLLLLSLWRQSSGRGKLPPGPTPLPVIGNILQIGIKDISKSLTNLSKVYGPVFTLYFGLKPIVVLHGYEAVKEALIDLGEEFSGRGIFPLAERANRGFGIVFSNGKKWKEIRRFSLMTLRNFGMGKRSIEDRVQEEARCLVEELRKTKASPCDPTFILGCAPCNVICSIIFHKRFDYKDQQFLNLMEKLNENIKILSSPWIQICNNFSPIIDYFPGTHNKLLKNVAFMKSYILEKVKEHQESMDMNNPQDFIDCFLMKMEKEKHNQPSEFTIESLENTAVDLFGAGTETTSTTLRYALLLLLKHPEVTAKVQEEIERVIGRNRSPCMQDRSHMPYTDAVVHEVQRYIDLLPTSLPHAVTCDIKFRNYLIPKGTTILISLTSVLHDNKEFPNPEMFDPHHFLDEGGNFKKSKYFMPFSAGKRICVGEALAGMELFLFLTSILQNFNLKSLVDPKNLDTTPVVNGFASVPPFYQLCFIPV
Caspase-3 (Homo sapiens), sequence (P42574 whole entry, looked up): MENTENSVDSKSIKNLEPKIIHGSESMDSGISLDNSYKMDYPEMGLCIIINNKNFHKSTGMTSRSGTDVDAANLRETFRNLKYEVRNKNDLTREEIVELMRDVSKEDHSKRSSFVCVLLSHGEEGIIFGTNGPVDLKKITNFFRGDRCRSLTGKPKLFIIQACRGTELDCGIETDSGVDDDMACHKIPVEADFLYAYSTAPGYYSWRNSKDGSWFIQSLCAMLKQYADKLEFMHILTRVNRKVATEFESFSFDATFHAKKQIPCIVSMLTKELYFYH
human CYP19A1, CYP19A1 (gene 1588), sequence (P11511 whole entry, looked up): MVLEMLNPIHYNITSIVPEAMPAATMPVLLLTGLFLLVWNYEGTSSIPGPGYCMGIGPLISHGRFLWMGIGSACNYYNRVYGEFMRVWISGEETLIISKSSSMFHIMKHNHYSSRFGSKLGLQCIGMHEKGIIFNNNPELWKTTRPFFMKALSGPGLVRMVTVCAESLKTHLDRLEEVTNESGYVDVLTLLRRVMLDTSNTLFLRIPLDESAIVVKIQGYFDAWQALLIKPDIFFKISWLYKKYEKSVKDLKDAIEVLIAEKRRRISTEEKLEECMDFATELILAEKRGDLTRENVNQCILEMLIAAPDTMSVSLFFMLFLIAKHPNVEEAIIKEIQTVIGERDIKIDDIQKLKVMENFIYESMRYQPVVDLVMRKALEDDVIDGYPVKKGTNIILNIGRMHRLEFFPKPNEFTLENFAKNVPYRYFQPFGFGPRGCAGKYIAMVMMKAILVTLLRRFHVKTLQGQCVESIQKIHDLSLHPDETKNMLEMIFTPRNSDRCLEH
human CYP2D6, CYP2D6 (gene 1565), sequence (P10635 whole entry, looked up): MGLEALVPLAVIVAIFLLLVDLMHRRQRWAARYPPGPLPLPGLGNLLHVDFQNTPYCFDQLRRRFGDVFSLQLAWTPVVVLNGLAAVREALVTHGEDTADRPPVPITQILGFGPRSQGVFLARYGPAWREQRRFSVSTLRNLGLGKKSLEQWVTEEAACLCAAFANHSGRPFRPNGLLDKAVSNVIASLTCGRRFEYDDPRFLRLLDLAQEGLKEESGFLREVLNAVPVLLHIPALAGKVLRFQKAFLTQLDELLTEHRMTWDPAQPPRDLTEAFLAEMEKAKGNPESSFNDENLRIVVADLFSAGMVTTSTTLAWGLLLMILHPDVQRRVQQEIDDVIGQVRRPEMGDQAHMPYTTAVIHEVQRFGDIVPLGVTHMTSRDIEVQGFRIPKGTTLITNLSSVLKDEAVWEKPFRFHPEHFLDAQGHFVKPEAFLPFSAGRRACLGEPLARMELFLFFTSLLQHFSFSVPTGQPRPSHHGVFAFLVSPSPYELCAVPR

CCCCC(CC)C(=O)OCCOCCOCCOC(=O)C(CC)CCCC (centres undefined)
inactive: [1] | [2] | [3] | [4] | [6] | [7]
active: [5] 24.7 µM

CC(C)CC(C)O (centres undefined)
inactive: [1] | [3] | [4] | [5] | [6]

C=CCc1cc(S(=O)(=O)c2ccc(O)c(CC=C)c2)ccc1O
active: [1] 13.8 µM | [2] 34.8 µM | [3] 36.8 µM | [4] 11.4 µM | [5] 17.1 µM | [6] 19.2 µM | [8] 2.32 µM | [9] 2.77 µM | [10] 3.26 µM | [11] 0.567 µM | [12] 0.118 µM | [13] 4.54 µM | [14] 0.164 µM | [7] 15.2 µM

CCCCCOC(C)=O
inactive: [1] | [4] | [6]
active: [3] 30.3 µM | [5] 15.1 µM

O=C(NO)C1(NS(=O)(=O)c2ccc(Oc3ccc(F)cc3)cc2)CCOCC1
inactive: [1] | [2] | [3] | [4] | [5] | [6] | [14]

OCc1c[nH]c2ccccc12
inactive: [1] | [2] | [3] | [6]
active: [4] 0.0481 µM | [5] 31.1 µM | [14] 0.574 µM | [15] 25 µM and 29.7 µM | [7] 25 µM

CCOc1ccc2[nH]cc(C(=O)NCc3ccccc3)c(=O)c2n1
inactive: [1] | [3] | [4] | [5] | [6]

O=S(=O)(O)c1ccc(N=Nc2c(O)ccc3cc(S(=O)(=O)O)ccc23)cc1
inactive: [1] | [2] | [3] | [4] | [5] | [6]
active: Caspase-3 (Homo sapiens) 37.7 µM

CC(C)c1nnc2ccc(-c3ocnc3-c3cc(F)ccc3F)cn12
inactive: [6]
active: [1] 10.6 µM | [3] 0.882 µM | [4] 1.27 µM | [5] 12.8 µM

CC(=O)c1ccccc1
inactive: [1] | [3] | [4] | [5] | [6]

CCCc1ccccc1
inactive: [1] | [3] | [4] | [5] | [6]

CCCCCCOC(=O)CC(CC(=O)OCCCCCC)(OC(=O)CCC)C(=O)OCCCCCC
active: [3] 4.11 µM | [5] 9.76 µM | [14] 2.71 µM
inactive: [1] | [2] | [4] | [6]

CCc1cccc(CC)c1N
inactive: [1] | [3] | [4] | [5] | [6]

NC(N)=O
inactive: [1] | [3] | [4] | [5] | [6]

FC(F)=C(F)C(F)(F)C(F)(F)C(F)(F)C(F)(F)C(F)(F)C(F)(F)F
inactive: [1] | [3] | [4] | [5] | [6]

Cc1nc(-c2ccccn2)ncc1C(=O)Nn1cc(C)c2cc(F)ccc21
inactive: [1] | [2] | [3] | [4] | [6] | [16]
active: [5] 20 µM

CCCCCCCCCCCCCCCCOS(=O)(=O)O
inactive: [1] | [3] | [4] | [5] | [6]
active: [15] 2.18 µM | [7] 1.27 µM

CCCC(CCC)C(=O)O
inactive: [1] | [3] | [4] | [5] | [6] | [17] | [18]
active: [14] 10 µM

CC1(C)C(=O)N(Cl)C(=O)N1Cl
inactive: [1] | [3] | [4] | [5] | [6]

O=c1[nH]cnc2c1ncn2[C@H]1CC[C@@H](CO)O1
inactive: [1] | [3] | [4] | [5] | [6] | [18]

Cc1ccc(S(=O)(=O)NC(=O)NN2CCCCCC2)cc1
inactive: [1] | [3] | [4] | [5] | [6]
